Assay results from PubChem BioAssay (Tox21).
Results filed as inconclusive are left out. The source made the active and inactive calls. Unless noted, calls follow the shape of the dose curve; as a rule, active = well fitted curve in the direction sought with a large enough effect in the repeat runs; inconclusive = weak or mixed curves; inactive = no such curve, though single readings can be large; an effect the other way counts as inactive or inconclusive.

Assays:
[1] = qHTS assay to identify small molecule agonists of H2AX (AID 1224845; active = well fitted activation curve with a large enough effect in the signal ratio in the repeat runs, not every such curve was filed as active; the % refers to the signal ratio)
Summary of the method: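 Wild-type CHO-K1 cells, plated overnight, exposed 3hr at 37C to 15 concentrations (0.76% DMSO final). Lysed, then HTRF anti-pH2AX (S139) cryptate and anti-H2AX-d2 antibodies, 24 hr room temperature; 665/620 nm emission read.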

[2] = qHTS assay to identify small molecule agonists of the hypoxia (HIF-1) signaling pathway (AID 1224846; active = well fitted activation curve with a large enough effect in the signal ratio in the repeat runs, not every such curve was filed as active; the % refers to the signal ratio)
Summary of the method: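 Compounds added to ME-180 cells carrying hypoxia-response-element beta-lactamase reporter (0.5% dialyzed FBS, 5 h preplating), 17 h at 37C; agonist activity detected by CCF4-AM B/G FRET read-out.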

[3] = qHTS assay to identify small molecule agonists of H2AX - cell viability counter screen (AID 1224847; calls by dose curve; also: top concentration of the series differs between compounds; nearly all actives have a fitted effect of over 30% in size)
Summary of the method: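 After overnight plating of 1000 CHO-K1 cells per well, a 15-concentration compound series was applied for 3 hr at 37C. Luminescence from CellTiter-Glo, read following 30 min at room temperature, reflected cell viability.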

[4] = qHTS RealTime-Glo MT Cell Viability Assay in HepG2 cells - 24 hour (AID 1224867); also: nearly all actives have a fitted effect of over 50% in size
Summary of the method: (§1)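 Luminescence read-out: viable HepG2 cells reduce a prosubstrate to a NanoLuc substrate, giving a signal proportional to live cell number. Reads taken at 0, 8, 16, 24, 32 and 40 h of compound exposure at 37 C.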

[5] = qHTS RealTime-Glo MT Cell Viability Assay in HEK293 cells - 32 hour (AID 1224868); also: top concentration of the series differs between compounds; nearly all actives have a fitted effect of over 50% in size
Summary of the method: (§2)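 Nonlytic real-time viability readout: viable cells convert prosubstrate to NanoLuc substrate, giving luminescence proportional to live cell number. HEK293, 600 cells/well, compound added after 5 h, continuous culture at 37 C.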

[6] = A CellTox Green Cytotoxicity Assay to monitor cytotoxicity in HEK293 cells - 0 hour (AID 1224869); also: nearly all actives have a fitted effect of over 50% in size
Summary of the method: (§3)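 Fluorescence from a DNA-binding dye excluded by viable cells was measured repeatedly in the same HEK293 wells (600 cells/well) during continuous compound exposure at 37 C. Each assay gives one read point: 0, 8, 16, 24, 32 or 40 h.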

[7] = qHTS RealTime-Glo MT Cell Viability Assay in HepG2 cells - 40 hour (AID 1224870); also: nearly all actives have a fitted effect of over 50% in size
Summary of the method: (§4)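 HepG2 cells (600/well) mixed with RealTime-Glo MT reagent, settled 5 h at 37 C/5% CO2 before compound addition. Nonlytic NanoLuc luminescence from viable-cell prosubstrate reduction read repeatedly during 40 h treatment at 37 C.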

[8] = A CellTox Green Cytotoxicity Assay to monitor cytotoxicity in HEK293 cells - 40 hour (AID 1224871); also: nearly all actives have a fitted effect of over 45% in size
Summary of the method: as §3

[9] = qHTS RealTime-Glo MT Cell Viability Assay in HepG2 cells - 8 hour (AID 1224873); also: nearly all actives have a fitted effect of over 55% in size
Summary of the method: as §4

[10] = qHTS RealTime-Glo MT Cell Viability Assay in HEK293 cells - 40 hour (AID 1224874); settings: RealTime-Glo luminescence; max response: hits give low values; also: nearly all actives have a fitted effect of over 50% in size
Summary of the method: (§5)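 Luminescence, which tracks viable cell number through reduction of the prosubstrate to a NanoLuc substrate, was read over continuous 37 C culture. Cells (600/well) were premixed with reagent and rested 5 h before 23 nL of compound in DMSO was pinned.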

[11] = A CellTox Green Cytotoxicity Assay to monitor cytotoxicity in HepG2 cells - 16 hour (AID 1224876); also: nearly all actives have a fitted effect of over 45% in size
Summary of the method: (§6)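 Real-time cytotoxicity: fluorescence of a cell-impermeant cyanine dye binding DNA of dead HepG2 cells, measured repeatedly (0–40 h) during compound exposure at 37 C. Cells seeded 600/well with reagent, dosed after 5 h.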

[12] = qHTS RealTime-Glo MT Cell Viability Assay in HepG2 cells - 32 hour (AID 1224877); also: nearly all actives have a fitted effect of over 55% in size
Summary of the method: as §1

[13] = A CellTox Green Cytotoxicity Assay to monitor cytotoxicity in HepG2 cells - 24 hour (AID 1224878); also: nearly all actives have a fitted effect of over 45% in size
Summary of the method: as §6

[14] = A CellTox Green Cytotoxicity Assay to monitor cytotoxicity in HepG2 cells - 40 hour (AID 1224879); also: nearly all actives have a fitted effect of over 40% in size
Summary of the method: as §6

[15] = A CellTox Green Cytotoxicity Assay to monitor cytotoxicity in HEK293 cells - 32 hour (AID 1224881); also: nearly all actives have a fitted effect of over 40% in size
Summary of the method: as §3

[16] = qHTS RealTime-Glo MT Cell Viability Assay in HEK293 cells - 16 hour (AID 1224872)
Summary of the method: as §2

[17] = A CellTox Green Cytotoxicity Assay to monitor cytotoxicity in HEK293 cells - 24 hour (AID 1224875); also: nearly all actives have a fitted effect of over 45% in size
Summary of the method: as §3

[18] = qHTS RealTime-Glo MT Cell Viability Assay in HEK293 cells - 0 hour (AID 1224880)
Summary of the method: as §5

[19] = qHTS assay to identify small molecule antagonists of the estrogen related receptor (ERR) signaling pathway from Tox21 library (AID 1224848); also: nearly all actives have a fitted effect of over 50% in size
Summary of the method: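 Compounds dissolved in DMSO are pin-transferred onto ERR reporter cells (2,000 per well) that have settled for 6 h at 37 C. Plates then incubate 18 h at 37 C before ONE-Glo luciferase reagent and a luminescence read 30 min later.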

[20] = qHTS assay to identify small molecule agonists of the estrogen related receptor (ERR) signaling pathway from Tox21 library (AID 1224849; calls by dose curve; also: nearly all actives have a fitted effect of over 15% in size); settings: ERR reporter cell line, ONE-Glo luciferase, 18 h; at 92.4 µM (top of the series) unless noted
Summary of the method: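 Luminescent agonist read-out (One-Glo, 30-minute room-temperature incubation) following 18-hour compound treatment at 37 C of the ERR cell line, which had been plated 6 hours before dosing.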
% is scaled to controls: 0 for no effect and ±100 for the full control effect.

CCCCCCCC/C=C\CCCCCCCC(=O)OCCOC(=O)CCCCCCC/C=C\CCCCCCCC
inactive: Potency [1] | outcome [2] | Potency [3] | Potency [4] | Potency [5] | Potency [6] | Potency [7] | Potency [8] | Potency [9] | max response [10] -19.3% | Potency [11] | Potency [12] | Potency [13] | Potency [14] | Potency [15]

O=CC1CC1
inactive: Potency [1] | outcome [2] | Potency [3] | Potency [4] | Potency [5] | Potency [6] | Potency [7] | Potency [8] | Potency [16] | Potency [17] | Potency [11] | Potency [12] | Potency [13] | Potency [14] | Potency [18] | Potency [15]

CCc1cccc(C)c1
inactive: Potency [1] | outcome [2] | Potency [3] | Potency [4] | Potency [5] | Potency [6] | Potency [8] | Potency [16] | Potency [9] | max response [10] -0.877% | Potency [17] | Potency [11] | Potency [12] | Potency [13] | Potency [14] | Potency [18] | Potency [15]

CN(C)CCN1CCOCC1
inactive: Potency [1] | outcome [2] | Potency [3] | Potency [4] | Potency [5] | Potency [6] | Potency [7] | Potency [8] | Potency [16] | max response [10] 7.62% | Potency [11] | Potency [12] | Potency [13] | Potency [14] | Potency [18]

C/C=C/c1ccc(OC)c(OC)c1
inactive: Potency [1] | outcome [2] | Potency [3] | Potency [4] | Potency [6] | Potency [7] | Potency [8] | Potency [16] | Potency [9] | Potency [11] | Potency [12] | Potency [13] | Potency [14] | Potency [18] | Potency [15]

OCCC(O)CO (stereo unspecified)
inactive: Potency [1] | outcome [2] | Potency [3] | Potency [4] | Potency [5] | Potency [6] | Potency [8] | Potency [16] | Potency [9] | Potency [17] | Potency [11] | Potency [12] | Potency [13] | Potency [14] | Potency [18] | Potency [15]

COc1cccc(O)c1
inactive: Potency [1] | outcome [2] | Potency [4] | Potency [5] | Potency [6] | Potency [7] | Potency [8] | Potency [16] | Potency [9] | Potency [17] | Potency [11] | Potency [12] | Potency [13] | Potency [14] | Potency [18] | Potency [15]

c1ccc2c(c1)CCC2
inactive: Potency [1] | outcome [2] | Potency [4] | Potency [5] | Potency [6] | Potency [8] | Potency [16] | Potency [9] | max response [10] 5.18% | Potency [17] | Potency [11] | Potency [12] | Potency [13] | Potency [14] | Potency [18] | Potency [15]

CC(=O)O[C@@H]1C[C@@H]2CC[C@@]1(C)C2(C)C
inactive: Potency [1] | outcome [2] | Potency [4] | Potency [5] | Potency [6] | Potency [7] | Potency [8] | Potency [16] | max response [10] 0.199% | Potency [17] | Potency [11] | Potency [12] | Potency [13] | Potency [14] | Potency [18]

[O]=[Zr]
inactive: Potency [1] | outcome [2] | Potency [19] | activity change, positive = activation [20] 5.09% | Potency [4] | Potency [5] | Potency [6] | Potency [8] | Potency [16] | Potency [9] | max response [10] 1.9% | Potency [17] | Potency [11] | Potency [12] | Potency [13] | Potency [14] | Potency [18] | Potency [15]

CC(C)(C)c1cc(CCC(=O)NCCCCCCNC(=O)CCc2cc(C(C)(C)C)c(O)c(C(C)(C)C)c2)cc(C(C)(C)C)c1O
inactive: Potency [1] | outcome [2] | Potency [3] | Potency [6] | Potency [7] | Potency [8] | max response [10] -24.8% | Potency [11] | Potency [13] | Potency [14] | Potency [15]

O=C(O)CC(=O)O
inactive: Potency [1] | outcome [2] | Potency [4] | Potency [5] | Potency [6] | Potency [8] | Potency [16] | Potency [9] | max response [10] 11.5% | Potency [17] | Potency [11] | Potency [12] | Potency [13] | Potency [14] | Potency [18] | Potency [15]

OCCCc1cccnc1
inactive: Potency [1] | outcome [2] | Potency [3] | Potency [4] | Potency [6] | Potency [8] | Potency [16] | Potency [9] | max response [10] -2.22% | Potency [17] | Potency [11] | Potency [12] | Potency [13] | Potency [14] | Potency [18] | Potency [15]

C[Si](C)(C)Cl
inactive: Potency [1] | outcome [2] | Potency [19] | activity change, positive = activation [20] 0.496% | Potency [4] | Potency [5] | Potency [6] | Potency [7] | Potency [8] | Potency [16] | Potency [9] | max response [10] 8.44% | Potency [17] | Potency [11] | Potency [12] | Potency [13] | Potency [14] | Potency [18] | Potency [15]

CCCCN(C)C
inactive: Potency [1] | outcome [2] | Potency [4] | Potency [6] | Potency [7] | Potency [8] | Potency [16] | Potency [9] | Potency [17] | Potency [11] | Potency [12] | Potency [13] | Potency [14] | Potency [18] | Potency [15]
